The record followed here is PubChem BioAssay AID1347069 (National Center for Advancing Translational Sciences (NCATS), 2019).

Out of some 44,000 compounds screened, fewer than 10 were called active. The call rests on the fitted dose curve; in most records, active means well fitted inhibition curve with a large enough effect; inconclusive means small, poorly fitted or top-dose-only effect; inactive means flat fitted curve, though single readings scatter. These entries were drawn from the full list. Where a call stands in place of a potency, no number is given.
Potency means the concentration at half of the fitted maximal effect.

In the experiment the target is Tumor susceptibility gene 101 protein (Homo sapiens) (UniProt Q99816). Kind of experiment: qHTS Validation Assay for Inhibitors of HIV-1 Budding by Blocking the Interaction of PTAP/TSG101: Sytravon Library Screen. As to conditions: Fluorescence polarization, FITC-PTAP peptide/Tsg101, 20 min; series mostly up to 115 µM. The source says: Stages of the HIV-1 replication cycle, specifically virus assembly and release, provide underexploited targets for the development of novel antiviral inhibitors. The late stages of HIV-1 replication are mediated by the Gag precursor protein, Pr55Gag. Expression of Pr55Gag is both necessary and sufficient for the production of virus-like particles from Gag-expressing cells. The Gag protein hijacks key host proteins involved in endocytic machinery of the host cell to promote endosomal processing and viral budding. The budding process requires a direct interaction between a […] (PTAP) motif in the p6 domain of Gag and the cellular endosomal sorting protein known as Tsg101. In this way, the Gag PTAP motif promotes the host cells to recruit viral particles to the plasma membrane where the new viral particles are released, effectively turning the host cells into viral factories. A fluorescence polarization assay has been developed to quantitatively measure the PTAP-Tsg101 interaction which can be used to screen for inhibitors of this interaction. This assay was run against the NCGC Sytravon Library collection. NIH Molecular Libraries Probe Production Network [MLPCN] NIH Chemical Genomics Center [NCGC] Grant: R03 MH087464-01A1 PI Name: Dr. Eric Freed, NCI
Chain of Tumor susceptibility gene 101 protein (Homo sapiens) (Q99816 whole entry, looked up): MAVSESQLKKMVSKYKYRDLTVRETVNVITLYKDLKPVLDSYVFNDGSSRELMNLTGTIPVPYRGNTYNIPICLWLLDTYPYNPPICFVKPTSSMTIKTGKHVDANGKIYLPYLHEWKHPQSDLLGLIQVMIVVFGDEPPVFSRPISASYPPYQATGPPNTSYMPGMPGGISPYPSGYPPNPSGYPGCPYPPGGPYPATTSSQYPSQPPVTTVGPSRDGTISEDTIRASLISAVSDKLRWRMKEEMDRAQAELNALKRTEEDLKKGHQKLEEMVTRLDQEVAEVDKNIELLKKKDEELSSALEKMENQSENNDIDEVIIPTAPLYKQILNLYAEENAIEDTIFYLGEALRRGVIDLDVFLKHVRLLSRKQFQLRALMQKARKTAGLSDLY
Two uL of the Tsg101 binding domain in buffer (10 mM HEPES pH 7.5; 0.15 M NaCl, 0.01% Tween 20; 3 mM EDTA;0.1 mM TCEP) was dispensed into Greiner black MB 1536-well plates (final concentration 10 uM). Then, 23 nL of compounds or DMSO were delivered to each well using a pin tool. Finally, 2 uL of a FITC-labeled peptide containing the PTAP motif (1) in the same buffer was dispensed (50 nM final concentration) and the binding was allowed to proceed for 20 min. at r.t. Fluorescent polarization was determined using FITC excitation and polarized emission filters on a Perkin Elmer Envision. Assay cut-off (positive/negative criteria): Actives defined by CRC class, <25 µM; Efficacy <60% inhibition. The total fluorescent intensity from S and P channels will be used to flag fluorescent compounds.
Background: In qHTS, concentration-response curves come from the screen itself.
Take `COc1ccc(Cc2nc3ccc(C(=O)NCc4ccccc4C)cc3o2)cc1`: the Potency result was “inactive”. Turning to `CCOC(=O)C1CCC(CN(Cc2ccc(OC)cc2)S(=O)(=O)c2ccc(F)c(C(=O)Nc3cc(C)ccc3C)c2)CC1` (centres undefined), the Potency entry is “inactive”.

Take `CCOC(=O)c1c(NC(=O)c2ccc(S(=O)(=O)N(CC)CC)cc2)sc2c1CCCCC2`: the Potency entry is “inactive”. In the case of `CSc1ccc(CCNC(=O)c2ccc3c(c2)nc2n3CCOC2)cc1`, the Potency result is “inactive”. For `Cc1nc2ccc(S(=O)(=O)N(CC(=O)Nc3ccc(F)cc3)Cc3ccccc3)cc2s1`, the Potency entry was “inactive”. `Cc1cc(C)c2oc(C(=O)Nc3c(C(=O)Nc4ccccc4)oc4ccccc34)cc(=O)c2c1`: the Potency result was “inactive”.

Take `Cc1ccc(Cl)cc1N1CCN(C(=O)c2cccn3c(=O)c4cc(Cl)ccc4nc23)CC1`: the Potency result was “inactive”. With `Cc1ccc(OCC(=O)OCc2cc(=O)n3nc(C4CC4)sc3n2)cc1` the entry was “inactive”; with `COc1ccccc1C(=O)Nc1c(C(=O)N(C)Cc2ccccc2)sc2nc(C)c(Cl)c(C)c12`, “inactive”; with `COc1cc(C(=O)N2CCN(c3ccc(Nc4ccc(C)cc4)nn3)CC2)cc(OC)c1OC`, “inactive”.

On to `Cc1ccccc1-n1c(=O)c2ccccc2n(Cc2ccc(F)cc2)c1=O`, for which the Potency result was “inactive”.

Turning to `COc1cccc(C(=O)NCC(=O)OCc2cc(=O)n3ccsc3n2)c1`, the Potency entry is “inactive”. Turning to `CCc1cc2c(cc3c(=O)n(CC(=O)N4CCN(c5cc(Cl)ccc5C)CC4)ncn32)s1`, the Potency result was “inactive”. Regarding `COc1ccc(CNC(=O)c2cc3c(=O)[nH]c4ccccc4c3s2)cc1`, the Potency result is “inactive”. Regarding `O=C(c1cccc(Br)c1)N1CCN(Cc2cc(=O)n3nc(-c4ccccc4)sc3n2)CC1`, the Potency entry was “inactive”.

`N#Cc1nc(/C=C/c2ccc(F)cc2)oc1NC1CCCCC1`: the Potency result is “inactive”.

On to `CCC(=O)Nc1ccccc1-c1nc2ccccc2n(CC(=O)Nc2ccc(C)c(C)c2)c1=O`, for which the Potency entry was “inactive”. On to `COc1cccc(C(=O)c2sc3nc(-c4ccccc4)cc(C(F)(F)F)c3c2N)c1`, for which the Potency was 28.2 µM (active). `CCOC(=O)C(Cc1ccccc1)NC(=O)CCc1c(C)nc2c(c(C)nn2-c2ccc(C)c(C)c2)c1C` (centres undefined): the Potency entry was “inactive”.

With `Cc1nn(-c2ccc(N3CCCCC3)nn2)c(C)c1CCC(=O)NCc1ccccc1F`, the Potency result was “inactive”. With `O=C(NC1CC(=O)N(c2ccc(Cl)cc2)C1)C1CCCC1` (centres undefined) the entry was “inactive”; with `CCOc1ccc(C2C(=O)N(C3CCCCC3)CC(=O)N2CCC2=CCCCC2)cc1OC` (centres undefined), “inactive”; with `CCCN1C(=O)C(O)(CC(=O)c2ccc(CC)cc2)c2cc(Br)ccc21` (centres undefined), “inactive”.

For `Cc1cc(C)c(NC(=O)CN2C(=O)c3cccnc3Oc3ccc(Cl)cc32)c(C)c1`, the Potency result was “inactive”. As for `Cc1ccc(C)c(N2CCN(S(=O)(=O)c3ccc4c(c3)C(C(C)C)C(=O)N4)CC2)c1` (centres undefined), the entry is “inactive”; as for `Cc1ccc(NC(=O)CSc2nnc3[nH]c(=O)cc(C)n23)cc1Cl`, “inactive”; as for `CCOC(=O)c1[nH]c(C)c(CCC(=O)NCc2ccccc2C)c1C`, “inactive”.

With `CCOC(=O)N1CCc2c(sc3c2c(=O)n(-c2ccc(CC)cc2)c(=O)n3C)C1`, the Potency result is “inactive”. With `COc1ccc(-c2nc3sc(CCNS(=O)(=O)c4ccc(F)c(C)c4)c(C)n3n2)cc1` the entry was “inactive”; with `COc1ccc(NC(=O)CN2CCCN(Cc3ccccc3)S2(=O)=O)cc1`, “inactive”. As to `CCc1nn(CC(=O)Nc2cc(C)cc(C)c2)c(=O)c2cc3sccc3n12`, the Potency entry was “inactive”. As for `COc1ccc(NC(=O)c2sc3nc[nH]c(=O)c3c2C)cc1`, the entry is “inactive”; as for `CCc1ccc(S(=O)(=O)Nc2cc3c(C(=O)OCc4ccccc4)c(C)oc3c3ccccc23)cc1`, “inactive”; as for `CN1CCN(c2oc(-c3ccc(COc4ccc(Cl)cc4)o3)nc2C#N)CC1`, “inactive”. For `CC(=O)c1ccc(NC(=O)CSc2c(C(C)C)cnc3c2c(=O)n(C)c(=O)n3C)cc1`, the Potency entry was “inactive”. In the case of `CCc1cccc(C)c1NS(=O)(=O)c1ccc(-c2cc(C)no2)s1`, the Potency result was “inactive”. Turning to `O=C(c1ccco1)n1nc(-c2ccc(Cl)cc2)nc1NCc1ccccc1`, the Potency result was “inactive”. With `O=C(COCc1cc(-c2ccc3c(c2)OCO3)on1)N1CCN(c2cccc(Cl)c2)CC1` the entry was “inactive”; with `CSc1nn(Cc2cccc(C)c2)c(N)c1S(=O)(=O)c1ccccc1`, “inactive”. For `COc1cccc(CNC(=O)CCc2nc(-c3ccc(C)cc3)no2)c1`, the Potency result was “inactive”. With `COc1cc(OC)c(NC(=O)c2cnc(N3CCCC3)nc2C)cc1Cl`, the Potency entry is “inactive”. Regarding `O=C(COc1ccccc1F)Nc1ccc(C(=O)OCc2cc(=O)n3nc(C4CC4)sc3n2)cc1`, the Potency result was “inactive”. As for `COc1cc(CNCCSc2nnnn2C)ccc1OCc1ccc(Cl)cc1Cl`, the entry is “inactive”; as for `O=C(c1cc(-c2ccc(F)cc2)on1)N1CCN(c2ccc(F)cc2)CC1`, “inactive”; as for `CCOc1ccc(NC(=O)c2cc(S(=O)(=O)N3CCCC3)c[nH]2)cc1`, “inactive”. Take `CCSc1ncc(Cl)c(C(=O)Nc2c(C(=O)c3ccccc3)oc3ccccc23)n1`: the Potency entry was “inactive”.

`CCCCOc1ccc(CN2C(=O)C(=O)c3cc(Br)cc(C)c32)cc1OC`: the Potency result was “inactive”. As for `CCOC(=O)c1ccc(NC(=O)CCS(=O)(=O)c2ccc3c(c2)oc(=O)n3C)cc1`, the Potency result is “inactive”. `Cc1ccc(NC2=C(c3ccc(C(F)(F)F)cc3)C(=O)c3ccccc32)cc1F`: the Potency entry was “inactive”. `COc1ccccc1N1CCN(C(=O)C2CCN(S(=O)(=O)c3c(C)noc3/C=C/c3ccc(C)cc3)CC2)CC1`: the Potency result was “inactive”.

`CCOCCCNC(=O)c1c(NC(=O)Cc2coc3c(C)c(C)ccc23)sc2c1CCC2`: the Potency entry is “inactive”. With `O=C(Nc1ccc2oc(-c3ccc(O)c(Br)c3)nc2c1)c1cc2ccccc2o1`, the Potency entry was “inactive”. Consider `COc1cccc(C(=O)Nc2ccc(-c3cc(C(F)(F)F)nn3-c3ccccc3)cc2)c1`, for which the Potency result is “inactive”. Regarding `COc1ccc2c(c1)Cc1sc(NC(=O)c3ccccc3Br)nc1-2`, the Potency entry was “inactive”. On to `O=C(NCCC1=CCCCC1)c1ccc2c(c1)N(Cc1ccccc1F)C(=O)c1ccccc1S2(=O)=O`, for which the Potency result was “inactive”. For the compound `COC(=O)CN1C(=O)CSc2ccc(S(=O)(=O)Nc3cc(C)ccc3C)cc21`, the Potency entry was “inactive”.

As for `COc1ccc(Cl)cc1NC(=O)CSc1nc(=O)[nH]c2c1CCCC2`, the Potency result is “inactive”. For the compound `COc1ccc(-n2ccnc(NCCc3ccc(Cl)cc3)c2=O)cc1OC`, the Potency result is “inactive”. Turning to `CCCCNC(=O)c1cc(-c2ccc(Cl)c(Cl)c2)on1`, the Potency result is “inactive”. For the compound `CCOc1ccc(NC(=O)Cn2c(=O)n(CCCC(=O)NCc3ccc4c(c3)OCO4)c(=O)c3ccccc32)cc1`, the Potency entry is “inactive”. As for `O=C(CCS(=O)(=O)c1cc(Br)cc2c1N(C(=O)C1CC1)CC2)Nc1ccc(C(F)(F)F)cc1`, the entry is “inactive”; as for `CCCCCCn1nnc2sc(-c3ccccc3)cc2c1=O`, “inactive”. For the compound `CCOc1cccc(C(=O)Nc2nnc(S(=O)(=O)N(C)c3ccc(C)cc3)s2)c1`, the Potency result was “inactive”.

As to `CCc1ccccc1N(C)C(=O)C1CCCN(c2ncnc3onc(-c4ccc(F)cc4)c23)C1` (centres undefined), the Potency entry was “inactive”. With `Cc1nnc(N2CCC(C(=O)Nc3ccc(F)cc3)CC2)c2nn(-c3ccc(Cl)cc3)c(C)c12` the entry was “inactive”. In the case of `COc1ccc(OCc2ccc(-c3nc(C#N)c(N4CCN(c5ccccc5)CC4)o3)o2)cc1`, the Potency entry was “inactive”. Regarding `Cn1c(=O)c2c(-c3ccccc3Br)n(Cc3ccccc3)cc2n(C)c1=O`, the Potency result is “inactive”.

With `COc1cccc(N2CCN(C(=O)CCCCCn3c(=O)[nH]c4ccccc4c3=O)CC2)c1`, the Potency result was “inactive”.

Turning to `COc1ccc(CNC(=O)CS(=O)Cc2nc(-c3cccc(C)c3)oc2C)cc1` (centres undefined), the Potency result is “inactive”. `COc1ccc(CCN2C(=O)c3oc4cc(C)cc(C)c4c(=O)c3C2c2ccccc2F)cc1OC` (centres undefined): the Potency result is “inactive”. Regarding `CCOC(=O)c1ccc(NC(=O)C2CCN(S(=O)(=O)c3ccc4c(c3)CCCC(=O)N4)CC2)cc1`, the Potency result was “inactive”.

As to `CC1CCCN(Cc2c(O)ccc3c(=O)c(Oc4ccc(C(C)(C)C)cc4)c(C(F)(F)F)oc23)C1` (centres undefined), the Potency entry is “inactive”. As to `O=C(CN1C(=O)COc2ccc(S(=O)(=O)N3CCCCCC3)cc21)N1CCN(c2cccc(C(F)(F)F)c2)CC1`, the Potency result was “inactive”.

With `Cc1ccc(OCCSc2nc(-c3cccs3)nc3cc(=O)[nH]n23)cc1Cl`, the Potency result was “inactive”. `Cc1ccc(C(=O)Nc2ccc(C(=O)O)cc2)cc1S(=O)(=O)Nc1ccccc1`: the Potency entry was “inactive”. Consider `CC(=O)N1c2ccc(S(=O)(=O)N3CCCCCC3)cc2CC1C(=O)NCc1ccccc1C` (centres undefined), for which the Potency entry was “inactive”. With `CC1CCc2noc(NC(=O)c3ccc([N+](=O)[O-])cc3)c2C1` (centres undefined) the entry was “inactive”. For `Cc1cc(Nc2cccc(C(F)(F)F)c2)nc2ccc(NC(=O)c3ccc(=O)[nH]c3)cc12`, the Potency result is “inactive”. As to `CCOc1ccccc1C(=O)Nc1ccc2c(c1)N(C)C(=O)c1ccccc1S2`, the Potency entry is “inactive”. As for `COc1ccc(N2C(=O)CS(=O)(=O)C23C(=O)N(Cc2ccc(C)cc2)c2ccccc23)cc1Cl` (centres undefined), the Potency entry is “inactive”. Take `CC1(C)N=C(SCc2ccccc2Cl)c2ccccc2N1`: the Potency result was “inactive”. With `CCc1ccc(CNC(=O)c2ccc(CS(=O)c3ccc(Br)cc3)o2)cc1` (centres undefined) the entry was “inactive”; with `Cc1cccc(-c2nc(SCC(=O)Nc3cc(C)on3)c3c(=O)n(C)c(=O)n(C)c3n2)c1`, “inactive”; with `CC(=O)Nc1ccc(NC(=O)C2CCCN(S(=O)(=O)c3ccc4c(c3)CCCC(=O)N4)C2)cc1` (centres undefined), “inactive”.

Regarding `O=C(CNS(=O)(=O)c1cccs1)N1CCN(c2ccccc2Cl)CC1`, the Potency result was “inactive”.

For `COc1cc(CN(C(=O)c2ccccc2Br)c2ccccn2)cc(OC)c1OC`, the Potency entry was “inactive”. Consider `O=C(Nc1ccc2nc(SCC(=O)N3CCCc4ccccc43)sc2c1)c1ccc(F)cc1`, for which the Potency entry is “inactive”. For `COc1ccccc1-c1ccnc2[nH]n(-c3ccccc3)c(=O)c12`, the Potency entry is “inactive”. As for `COc1ccc(S(=O)(=O)c2c(Nc3cccc(Cl)c3)sc(C(=O)c3ccccc3)c2N)cc1`, the entry is “inactive”; as for `Cc1cn(C)c(CC(=O)NCc2ccccc2)c1C(=O)O`, “inactive”; as for `COc1ccccc1Nc1nc(N)nc(N)c1S(=O)(=O)c1ccccc1`, “inactive”. As for `COc1ccccc1CNC(=O)c1ccc(NC(=O)N2CC(C)Sc3ccccc32)cc1` (centres undefined), the entry is “inactive”; as for `Cc1ccc(S(=O)(=O)c2nc(-c3cccs3)oc2N2CCCCC2)cc1`, “inactive”. With `COc1ccc(CCNC(=O)CN2C(=O)COc3ccc(S(=O)(=O)N4CCCC4)cc32)cc1OC`, the Potency result was “inactive”.
